An excerpt weighted towards active compounds, which were near 3.6% of everything screened.
Mtb FBA inh: inhibits M. tuberculosis FBA enzyme. P9WQA3. inhibition, % at 1 µM. 360,000 compounds, 2.3% hits. purified M. tuberculosis FBA, fluorescence read-out. AID 588726; in the data active means inhibition above about 27%
Target sequence (P9WQA3 whole entry, looked up): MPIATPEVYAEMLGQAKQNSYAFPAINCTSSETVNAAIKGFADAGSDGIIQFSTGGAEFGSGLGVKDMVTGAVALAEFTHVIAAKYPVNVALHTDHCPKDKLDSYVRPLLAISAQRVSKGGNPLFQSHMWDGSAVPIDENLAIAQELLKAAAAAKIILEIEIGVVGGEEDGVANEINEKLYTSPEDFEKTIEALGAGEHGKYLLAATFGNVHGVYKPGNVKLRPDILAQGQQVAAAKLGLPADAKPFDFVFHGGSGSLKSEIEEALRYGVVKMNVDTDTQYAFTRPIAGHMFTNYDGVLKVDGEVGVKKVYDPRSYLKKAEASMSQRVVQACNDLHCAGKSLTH
Mtb hypoxia rep: Mtb hypoxia fluorescent reporter inhibition | M. tuberculosis hypoxia-regulated fluorescent reporter, fluorescence | fluorescence inhibition, % (concentration not given with the values) | 300,000 compounds, 0.1% hits | AID 1159583; in the data active means fluorescence inhibition mostly above about 23%, no sharp cut-off; inactive means mostly below about 17%
GDH-TPI inh: inhibits GDH-TPI coupling enzymes, artifact for Mtb FBA screen; GDH-TPI coupled enzyme counterscreen, NADH absorbance; inhibition, % at 4.8 µM; 360,000 compounds, 1.2% hits; AID 588335; in the data active means inhibition above about 30%
Mtb betalactam: beta-lactam sensitization of Mtb H37Rv. M. tuberculosis H37Rv growth with meropenem, percent inhibition. inhibition, % at 25 µM. 330,000 compounds, 0.27% hits. AID 434955; call rule not given here;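 further: growth measured after seven days incubation then overnight dye step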
DUSP3 inh: blocks human VHR1 dual specificity phosphatase. P51452. recombinant VHR phosphatase, pNPP absorbance. inhibition, % at 13.3 µM. 290,000 compounds, 0.52% hits. AID 1654; in the data active means inhibition above about 50%
Target sequence (P51452 whole entry, looked up): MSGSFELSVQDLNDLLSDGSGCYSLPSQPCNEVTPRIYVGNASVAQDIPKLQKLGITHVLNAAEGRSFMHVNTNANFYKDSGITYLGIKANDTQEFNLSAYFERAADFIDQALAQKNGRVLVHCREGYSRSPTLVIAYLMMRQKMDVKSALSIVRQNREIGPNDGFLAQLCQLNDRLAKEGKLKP
Hits are given with their value; – = inactive; ? = inconclusive; · = no result shown; + = active, no number.

SMILES	Mtb FBA inh	Mtb hypoxia rep	GDH-TPI inh	Mtb betalactam	DUSP3 inh
N#Cc1c(NC(=O)c2ccco2)sc2c1CCC2	–	–	–	–	–
COc1cc(NC(=O)Cc2ccccc2)c(C(=O)O)cc1OC	–	–	–	–	–
Cc1cc(/C=C2\NC(=S)NC2=O)c(C)n1-c1cccnc1	–	–	–	–	–
NC(=O)C1CCCNc2c(F)cc([N+](=O)[O-])cc2C(=O)NC(CO)C(=O)NC(Cc2ccc(O)cc2)C(=O)N1 (configuration not stated)	·	–	·	·	·
FC(F)(F)c1cnc(N/N=C/c2ccncc2)c(Cl)c1	–	·	57	–	–
Cc1cc(C)nc(N=C(NC(=O)C(C)(C)C)Nc2ccc(F)cc2)n1	·	–	·	·	·
O=S(=O)(Nc1nc2ccccc2nc1N1CCc2ccccc2C1)c1ccc(Br)cc1	126	–	–	–	–
CC(/C=N/NC(=O)Cc1cccn1C)=C\c1ccco1	–	·	40	–	–
COc1ccc(Cn2c(O)c(/C=N/NC(=O)c3ccncc3)c(=O)[nH]c2=O)cc1	–	–	42	–	–
CCN(CC)C1=CC(=[N+]2CCCC2)CC(C)(C)C1	–	–	43	–	–
CC(C)(C)N1C(=O)Cc2c1nc(N)c1c(N)nc(N3CCCCC3CO)c(C#N)c21 (configuration not stated)	–	–	–	–	58
C=CCOc1ccc(CC2C(=O)N(C)C(=O)N(C)C2=O)cc1	–	–	–	–	–
Cc1cc(S(=O)(=O)Nc2ccccc2C(=O)O)ccc1Cl	–	–	–	–	–
CCOC(=O)C1=C(C)N(CCCCCC(=O)O)C(=O)NC1c1ccc([N+](=O)[O-])cc1 (configuration not stated)	–	–	–	–	52
C#Cc1ccc(CN2CCCC(C(=O)Nc3ccccc3Oc3cccnc3)C2)cc1 (configuration not stated)	–	·	–	–	56
CCCOc1ccc(-c2c(C(=O)NN=Cc3cccs3)nnn2-c2nonc2N)cc1	·	–	·	·	·
CN1CCSc2ccc(C(=O)NCc3ccccc3F)cc21	137.3	–	–	–	–
C[C@@]12C(=O)NCC(=O)N1C1c3cc(Br)ccc3OCC1C2c1ccccc1 (some centres not stated)	·	–	·	·	·
CCOC(=O)/C(C#N)=C/c1c[nH]c2ccccc12	–	–	–	–	–
O=C(N/N=C/C=N/NC(=O)c1ccco1)c1ccco1	–	·	54	–	–
COC(=O)C1CC1C(NC(=O)OCc1ccccc1)c1ccccc1 (configuration not stated)	·	–	·	·	·
COCCNC(=O)/C(C#N)=C/c1cc(C)n(-c2ccc(C)cc2)c1C	–	–	31	–	–
CN(C)S(=O)(=O)c1ccc(C(=O)Nc2nnc(SCC(=O)NCC3CCCO3)s2)cc1 (configuration not stated)	–	–	35	–	–
O=C(CC1C(=O)N(CCc2ccccc2)CC1Cc1ccccc1)Nc1ccccc1 (configuration not stated)	·	–	·	·	·
CCOC(=O)c1sc(-c2ccc(Br)cc2)cc1N	–	–	–	–	–
SMILES	Mtb FBA inh	Mtb hypoxia rep	GDH-TPI inh	Mtb betalactam	DUSP3 inh
COc1ccc(N=c2cc(-c3ccc(OC)cc3)oc3ccccc23)cc1	–	·	–	–	–
CN(C(=O)CSc1ncnc2sc3c(c12)CCC3)C1CCS(=O)(=O)C1 (configuration not stated)	–	32	–	–	·
COc1ccc(-n2c(SCC(=O)Nc3cc(C)on3)nc3c(c2=O)SCC3)cc1OC	–	–	–	–	57
CCOC(=O)C1C2COc3ccccc3C2N2C(=O)c3ccccc3NC(=O)[C@@]12C (some centres not stated)	·	–	·	·	·
N#Cc1c(SCc2ccc(Cl)cc2)sc(C(=O)c2ccccc2)c1N	–	·	–	–	–
O=C(COC(=O)C1CC2CCCC(C1)C2=O)Nc1ccc(F)c(Cl)c1 (configuration not stated)	–	22	–	–	·
CN(CCCNC(=O)C1CCC(CNS(=O)(=O)c2ccccc2)CC1)Cc1ccccc1 (configuration not stated)	–	–	–	–	56
Oc1ccccc1C=NNC(=S)NC1CC2CCC1C2 (configuration not stated)	·	–	·	·	·
COc1ccc(Cn2c(O)c(/C=N/NC(=O)c3ccccc3)c(=O)[nH]c2=O)cc1	–	–	35	–	–
CCC(C)Cc1cn(C(CCCCNC(=O)OC(C)(C)C)C(=O)NCCCCCCCCCCC(=O)N2CCN(C(=O)OC(C)(C)C)CC2)nn1 (configuration not stated)	·	–	·	·	·
COc1cc2cccc(OC)c(=O)c2c(O)c1OC	–	–	–	–	–
CCOc1cc(-c2nnc(-c3ccco3)o2)cc(OCC)c1OCC	–	–	–	–	–
CC(C)(C)c1ccc(-c2n[nH]c(=S)n2N=Cc2ccncc2)cc1	·	–	·	·	·
NC1=NCC(Cc2ccc(O)cc2)N1CCCCC1CCCCC1 (configuration not stated)	·	–	·	·	·
Cc1cccc2nc(-c3ccco3)c(Nc3ccccc3)n12	121	–	–	–	–
CCOC(=O)C1CCN(C(=O)c2sccc2Cl)CC1	+	–	–	–	–
Cc1ccc(-c2c(C#N)c(N)n(-c3ccc(C)cc3)c(=O)c2C#N)cc1	–	·	40	–	–
COc1ccc(/C=C/C(=O)NC(=S)NNC(=O)c2cccs2)cc1OC	–	–	–	–	–
C#CCn1c2ccccc2c(=O)n1C(C)C	121	·	·	·	·
COC(=O)c1[nH]c2ccc(Cl)cc2c1NC(=O)C1CC1	–	·	–	–	–
COC(=O)c1cc(OC)c(OC)cc1NC(=S)Nc1cccc(Cl)c1	–	·	–	–	–
O=c1oc2cc(OCc3ccc(F)cc3F)ccc2cc1-c1ccccn1	–	·	–	–	–
CC(C)=CCC[C@](C)(OC1OC(COC2OC(CO)C(O)C(O)C2O)C(O)C(O)C1O)C1CC[C@]2(C)C1C(=O)CC1[C@@]3(C)CCC(OC4OC(CO)C(O)C(O)C4O)C(C)(C)C3CC[C@]12C (some centres not stated)	·	–	·	·	·
C(=N\Nc1ncnc2sc3c(c12)CCC3)/c1ccncc1	–	·	–	?	50
O=C(CSc1nc2ccccc2nc1N1CCOCC1)N1CCN(c2ccccc2)CC1	–	17.1	–	–	–
SMILES	Mtb FBA inh	Mtb hypoxia rep	GDH-TPI inh	Mtb betalactam	DUSP3 inh
Cc1oc2cc3oc(=O)c4c(c3cc2c1C)CCC4	–	–	–	–	–
O=C(Cc1cc(=O)oc2cc(O)ccc12)NN=Cc1ccc(N(CCCl)CCCl)cc1	182	–	56	·	·
Cc1ccc2c(CN3CCC(C)CC3)cc(=O)oc2c1C	–	–	–	–	53
Cc1ccc2nc(SCC(=O)c3ccc(O)cc3O)[nH]c2c1	–	–	51	–	–
COC(=O)c1nnn(-c2ccc(F)c(Cl)c2)c1C(=O)OC	–	–	–	–	–
CC(CC(=O)Nc1ccc2c(c1)c(=O)n(C)n2Cc1cccc(C(F)(F)F)c1)C(F)(F)F (configuration not stated)	126	·	–	·	·
CC(=NNC(=O)CNC(=O)/C=C/c1ccco1)c1ccc(Cl)cc1	·	–	·	·	·
Cn1c(=O)c2cc(NC(=S)NCc3ccccc3F)ccc2n1Cc1ccccc1	–	·	–	·	·

Source: PubChem
